How the values were obtained:
Experiment in all cases: log2 ratio of Biotin-Ahx-Ub-VS probe labelling (fragment/DMSO); higher = less target engagement (more negative = stronger competition), active = hit call of the paper (q ≤ 0.05, log2 ratio ≤ -1)
Conditions in all cases: compound concentration: 200 uM; treatment time: 3 h
[1] = target: T1, USP19 (UniProt O94966)
T1 sequence (whole entry): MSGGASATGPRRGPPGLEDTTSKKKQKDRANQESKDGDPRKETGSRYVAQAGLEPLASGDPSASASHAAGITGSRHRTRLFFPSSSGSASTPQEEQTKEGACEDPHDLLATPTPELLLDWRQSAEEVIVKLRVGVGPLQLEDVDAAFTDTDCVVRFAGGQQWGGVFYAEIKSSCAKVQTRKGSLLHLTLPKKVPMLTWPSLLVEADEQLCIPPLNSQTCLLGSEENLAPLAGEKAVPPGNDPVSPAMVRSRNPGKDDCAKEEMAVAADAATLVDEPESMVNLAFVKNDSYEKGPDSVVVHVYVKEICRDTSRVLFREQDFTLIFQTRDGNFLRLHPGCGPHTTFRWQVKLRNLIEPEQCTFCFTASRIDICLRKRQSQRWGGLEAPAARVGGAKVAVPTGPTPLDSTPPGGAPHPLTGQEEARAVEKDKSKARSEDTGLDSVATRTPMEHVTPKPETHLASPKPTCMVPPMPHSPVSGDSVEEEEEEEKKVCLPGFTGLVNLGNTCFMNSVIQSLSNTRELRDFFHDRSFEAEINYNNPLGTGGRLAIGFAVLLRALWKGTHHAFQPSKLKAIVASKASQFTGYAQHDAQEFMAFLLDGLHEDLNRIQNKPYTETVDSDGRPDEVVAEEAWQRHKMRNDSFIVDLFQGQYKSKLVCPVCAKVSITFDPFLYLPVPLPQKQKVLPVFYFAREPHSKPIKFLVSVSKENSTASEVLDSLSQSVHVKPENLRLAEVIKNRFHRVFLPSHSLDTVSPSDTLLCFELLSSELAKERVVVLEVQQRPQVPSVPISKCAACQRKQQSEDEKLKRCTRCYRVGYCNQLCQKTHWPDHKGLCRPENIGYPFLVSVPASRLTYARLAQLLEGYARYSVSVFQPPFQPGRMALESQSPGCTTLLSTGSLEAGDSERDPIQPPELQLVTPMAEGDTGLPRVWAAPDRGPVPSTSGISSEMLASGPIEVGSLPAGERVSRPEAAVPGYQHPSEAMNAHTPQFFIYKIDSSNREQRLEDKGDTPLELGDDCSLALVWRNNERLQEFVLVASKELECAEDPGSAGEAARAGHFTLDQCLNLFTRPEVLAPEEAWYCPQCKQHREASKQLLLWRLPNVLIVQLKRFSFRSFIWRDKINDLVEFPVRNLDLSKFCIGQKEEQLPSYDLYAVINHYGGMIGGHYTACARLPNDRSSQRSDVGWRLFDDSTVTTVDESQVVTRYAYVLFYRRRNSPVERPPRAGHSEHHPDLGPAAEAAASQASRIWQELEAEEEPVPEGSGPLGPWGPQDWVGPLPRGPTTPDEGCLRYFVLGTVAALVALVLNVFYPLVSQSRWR
Method in brief: (§1)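 Triplicate samples of HEK293T lysate, 495 µg each, received fragment at 200 µM or vehicle for 3 h, followed by Biotin-Ahx-Ub-VS (0.5 µM final) for 1 h. After NeutrAvidin enrichment of labelled DUBs and LysC/trypsin digestion, peptides were run by diaPASEF LC-MS/MS. The values are average log2 fragment/vehicle ratios from global-median-normalised Spectronaut label-free quantities, tested by unpaired t-test on proteins having ≥2 unique peptides.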

[2] = target: T2, USP22 (UniProt Q9UPT9)
T2 sequence (whole entry): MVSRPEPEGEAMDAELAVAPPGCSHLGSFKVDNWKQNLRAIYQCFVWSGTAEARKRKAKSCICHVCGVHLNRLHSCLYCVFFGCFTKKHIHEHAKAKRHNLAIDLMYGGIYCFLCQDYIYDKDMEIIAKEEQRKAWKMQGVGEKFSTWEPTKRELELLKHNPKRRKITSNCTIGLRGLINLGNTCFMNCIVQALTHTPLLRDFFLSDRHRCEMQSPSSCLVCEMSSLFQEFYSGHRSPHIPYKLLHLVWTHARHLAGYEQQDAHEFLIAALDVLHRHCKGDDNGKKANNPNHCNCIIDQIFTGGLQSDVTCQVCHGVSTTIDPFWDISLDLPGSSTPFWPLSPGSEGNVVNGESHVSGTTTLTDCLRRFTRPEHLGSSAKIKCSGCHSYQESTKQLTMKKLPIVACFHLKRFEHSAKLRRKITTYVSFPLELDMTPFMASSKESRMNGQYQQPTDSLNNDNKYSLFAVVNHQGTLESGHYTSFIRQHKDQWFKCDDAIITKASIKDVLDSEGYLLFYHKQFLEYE
Method in brief: as §1

[3] = target: USP24 (UniProt Q9UPU5)
Chain of USP24 (Q9UPU5 whole entry): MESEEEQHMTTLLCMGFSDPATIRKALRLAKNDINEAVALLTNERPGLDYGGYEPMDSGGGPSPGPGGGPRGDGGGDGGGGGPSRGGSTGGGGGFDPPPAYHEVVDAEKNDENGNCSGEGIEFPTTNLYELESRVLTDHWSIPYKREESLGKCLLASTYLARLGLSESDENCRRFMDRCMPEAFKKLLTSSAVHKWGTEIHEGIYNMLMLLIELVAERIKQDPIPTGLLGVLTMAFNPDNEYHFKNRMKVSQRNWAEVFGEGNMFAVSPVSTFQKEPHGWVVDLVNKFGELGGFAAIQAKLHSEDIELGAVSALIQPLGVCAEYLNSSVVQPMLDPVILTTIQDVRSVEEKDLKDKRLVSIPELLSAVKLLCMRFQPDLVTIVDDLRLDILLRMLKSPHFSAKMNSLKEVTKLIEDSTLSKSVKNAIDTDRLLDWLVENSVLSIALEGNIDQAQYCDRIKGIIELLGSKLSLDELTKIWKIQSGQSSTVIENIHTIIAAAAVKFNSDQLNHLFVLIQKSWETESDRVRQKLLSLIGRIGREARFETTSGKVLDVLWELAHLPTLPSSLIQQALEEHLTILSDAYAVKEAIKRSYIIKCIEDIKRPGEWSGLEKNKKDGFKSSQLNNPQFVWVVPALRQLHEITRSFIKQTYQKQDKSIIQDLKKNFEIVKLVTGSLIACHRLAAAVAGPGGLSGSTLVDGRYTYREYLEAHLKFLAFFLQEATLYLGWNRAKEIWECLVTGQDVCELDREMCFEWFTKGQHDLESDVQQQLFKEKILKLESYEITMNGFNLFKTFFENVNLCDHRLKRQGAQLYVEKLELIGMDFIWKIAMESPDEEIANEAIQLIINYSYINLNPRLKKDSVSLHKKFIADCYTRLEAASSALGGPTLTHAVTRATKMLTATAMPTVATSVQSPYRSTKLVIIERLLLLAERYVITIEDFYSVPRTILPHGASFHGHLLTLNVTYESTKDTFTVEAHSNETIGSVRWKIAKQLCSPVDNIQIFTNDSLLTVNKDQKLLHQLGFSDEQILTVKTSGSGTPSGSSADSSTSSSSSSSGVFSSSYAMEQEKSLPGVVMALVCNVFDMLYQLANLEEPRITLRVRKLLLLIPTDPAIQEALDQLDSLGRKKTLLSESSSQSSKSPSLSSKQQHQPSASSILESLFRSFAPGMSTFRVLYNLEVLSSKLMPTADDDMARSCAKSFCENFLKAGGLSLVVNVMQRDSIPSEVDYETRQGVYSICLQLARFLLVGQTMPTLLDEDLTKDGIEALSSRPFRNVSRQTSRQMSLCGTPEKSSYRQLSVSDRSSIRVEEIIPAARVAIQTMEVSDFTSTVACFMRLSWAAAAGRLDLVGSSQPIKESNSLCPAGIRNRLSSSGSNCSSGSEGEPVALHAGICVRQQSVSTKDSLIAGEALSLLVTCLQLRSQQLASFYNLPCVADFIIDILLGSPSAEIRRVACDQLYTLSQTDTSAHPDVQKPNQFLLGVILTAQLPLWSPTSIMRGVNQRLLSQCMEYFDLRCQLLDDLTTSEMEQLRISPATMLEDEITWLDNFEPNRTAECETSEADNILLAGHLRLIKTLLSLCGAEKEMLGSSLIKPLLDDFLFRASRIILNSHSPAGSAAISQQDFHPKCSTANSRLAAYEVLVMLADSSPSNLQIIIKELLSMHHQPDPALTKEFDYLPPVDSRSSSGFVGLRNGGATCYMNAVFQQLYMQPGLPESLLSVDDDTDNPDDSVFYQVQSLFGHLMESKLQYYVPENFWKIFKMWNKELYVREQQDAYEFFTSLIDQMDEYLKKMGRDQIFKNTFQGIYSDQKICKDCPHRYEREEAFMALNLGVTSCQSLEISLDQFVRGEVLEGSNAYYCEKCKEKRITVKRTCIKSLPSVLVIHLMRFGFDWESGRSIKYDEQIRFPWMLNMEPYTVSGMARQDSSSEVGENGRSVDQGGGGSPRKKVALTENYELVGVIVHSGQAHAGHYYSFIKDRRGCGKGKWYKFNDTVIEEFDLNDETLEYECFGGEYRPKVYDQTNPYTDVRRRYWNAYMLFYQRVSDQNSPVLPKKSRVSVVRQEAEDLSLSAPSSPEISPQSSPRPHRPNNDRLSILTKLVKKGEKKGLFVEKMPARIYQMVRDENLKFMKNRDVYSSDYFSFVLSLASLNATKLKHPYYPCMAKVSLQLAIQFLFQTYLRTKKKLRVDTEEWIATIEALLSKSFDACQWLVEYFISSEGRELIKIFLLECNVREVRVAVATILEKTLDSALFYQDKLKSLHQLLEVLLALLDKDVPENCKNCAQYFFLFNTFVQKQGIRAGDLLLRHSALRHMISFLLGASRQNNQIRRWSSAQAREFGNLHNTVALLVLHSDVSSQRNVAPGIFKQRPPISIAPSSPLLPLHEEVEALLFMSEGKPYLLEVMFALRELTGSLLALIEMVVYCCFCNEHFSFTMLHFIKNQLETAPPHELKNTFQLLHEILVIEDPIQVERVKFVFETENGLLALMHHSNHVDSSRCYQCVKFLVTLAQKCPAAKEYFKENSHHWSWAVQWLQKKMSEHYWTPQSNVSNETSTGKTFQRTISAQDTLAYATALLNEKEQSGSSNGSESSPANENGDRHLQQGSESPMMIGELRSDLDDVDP
Method in brief: as §1

[4] = target: T3, USP25 (UniProt Q9UHP3)
T3 sequence (whole entry): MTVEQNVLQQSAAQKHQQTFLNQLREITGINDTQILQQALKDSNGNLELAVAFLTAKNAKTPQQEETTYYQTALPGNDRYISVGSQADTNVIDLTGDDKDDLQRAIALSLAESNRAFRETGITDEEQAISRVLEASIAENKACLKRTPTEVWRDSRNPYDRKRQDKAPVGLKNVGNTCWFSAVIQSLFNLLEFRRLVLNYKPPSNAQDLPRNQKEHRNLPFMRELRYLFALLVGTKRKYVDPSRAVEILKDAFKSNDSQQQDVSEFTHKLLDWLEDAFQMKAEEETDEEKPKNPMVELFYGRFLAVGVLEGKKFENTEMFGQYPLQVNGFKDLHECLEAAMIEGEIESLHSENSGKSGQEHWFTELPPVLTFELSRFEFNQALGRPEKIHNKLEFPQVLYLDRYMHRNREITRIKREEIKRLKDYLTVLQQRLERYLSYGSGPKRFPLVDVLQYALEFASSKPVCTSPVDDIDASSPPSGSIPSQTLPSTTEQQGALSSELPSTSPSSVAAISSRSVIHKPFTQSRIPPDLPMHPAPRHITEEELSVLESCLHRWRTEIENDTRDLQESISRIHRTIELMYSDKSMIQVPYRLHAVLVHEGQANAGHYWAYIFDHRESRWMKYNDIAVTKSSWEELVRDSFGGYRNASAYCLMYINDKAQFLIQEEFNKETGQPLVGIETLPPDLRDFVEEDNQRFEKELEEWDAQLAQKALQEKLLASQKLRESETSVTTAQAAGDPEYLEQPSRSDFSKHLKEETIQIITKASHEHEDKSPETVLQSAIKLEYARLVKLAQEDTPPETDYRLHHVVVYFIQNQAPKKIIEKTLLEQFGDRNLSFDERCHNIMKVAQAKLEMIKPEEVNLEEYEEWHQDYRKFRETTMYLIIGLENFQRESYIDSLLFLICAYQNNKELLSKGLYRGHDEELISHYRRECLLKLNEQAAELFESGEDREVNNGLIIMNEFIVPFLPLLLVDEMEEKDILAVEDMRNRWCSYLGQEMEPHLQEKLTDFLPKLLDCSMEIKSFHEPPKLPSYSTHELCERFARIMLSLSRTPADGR
Method in brief: as §1

[5] = target: T4, USP28 (UniProt Q96RU2)
T4 sequence (whole entry): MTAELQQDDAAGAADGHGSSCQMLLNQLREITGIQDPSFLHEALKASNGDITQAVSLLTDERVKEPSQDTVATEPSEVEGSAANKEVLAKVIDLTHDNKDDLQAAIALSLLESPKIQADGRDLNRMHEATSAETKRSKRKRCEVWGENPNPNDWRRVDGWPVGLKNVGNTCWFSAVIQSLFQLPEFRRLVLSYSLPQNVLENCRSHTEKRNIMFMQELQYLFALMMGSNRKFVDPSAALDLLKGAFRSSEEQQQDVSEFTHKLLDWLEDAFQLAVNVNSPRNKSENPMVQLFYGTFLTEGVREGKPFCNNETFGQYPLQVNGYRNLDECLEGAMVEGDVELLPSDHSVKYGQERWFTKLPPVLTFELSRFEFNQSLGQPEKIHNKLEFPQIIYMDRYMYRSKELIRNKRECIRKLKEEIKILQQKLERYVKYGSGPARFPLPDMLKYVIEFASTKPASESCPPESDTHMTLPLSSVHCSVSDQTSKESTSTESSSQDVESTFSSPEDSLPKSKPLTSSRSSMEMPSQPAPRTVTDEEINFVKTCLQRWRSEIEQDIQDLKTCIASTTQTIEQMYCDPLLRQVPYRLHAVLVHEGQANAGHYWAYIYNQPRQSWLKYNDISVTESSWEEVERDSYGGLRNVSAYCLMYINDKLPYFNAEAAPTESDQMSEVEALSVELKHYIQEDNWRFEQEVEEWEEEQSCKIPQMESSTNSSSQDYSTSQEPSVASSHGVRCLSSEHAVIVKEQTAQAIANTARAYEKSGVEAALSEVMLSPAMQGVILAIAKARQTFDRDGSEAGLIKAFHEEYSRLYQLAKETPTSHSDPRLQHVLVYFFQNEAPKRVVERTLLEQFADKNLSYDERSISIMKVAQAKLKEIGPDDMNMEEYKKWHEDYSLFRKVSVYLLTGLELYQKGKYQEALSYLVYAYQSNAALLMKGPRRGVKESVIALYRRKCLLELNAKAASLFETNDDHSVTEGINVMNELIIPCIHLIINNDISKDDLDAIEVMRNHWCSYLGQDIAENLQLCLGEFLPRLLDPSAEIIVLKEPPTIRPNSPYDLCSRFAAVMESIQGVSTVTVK
Method in brief: as §1

Measured: log2 ratio of Biotin-Ahx-Ub-VS probe labelling

Cc1cccnc1NC(=O)C1CCN(C(=O)CCl)CC1.Cl
inactive: [1] -0.314 | [2] 0.169 | [3] -0.409 | [4] -0.184 | [5] -0.564
